Assay results from PubChem BioAssay (NCI).
This is part of a sample that, as a whole, favours compounds with a hit. Of some 83,000 tested, about 20% had one in any assay.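 Percent growth is the endpoint: 0 to 100 indicates growth inhibition (40 means 60% inhibition), 0 means no net growth, and negative values indicate cell death.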 Calls of active or inactive are those of the source. Rule for the calls: active = growth percent below 10; inactive = the rest.

system: U251 CNS; experiment: NCI-60 one-dose screen, 48 h (100 = growth as untreated, 0 = no growth, -100 = all killed); conditions: 10 µM unless noted

Row | SMILES | growth
1 | NC(=O)c1c(NC(=O)c2ccc(Cl)cc2)sc2c1CCC(=O)C2 | 24% (inactive)
2 | Nc1c(C(=O)Nc2cccc3ncccc23)sc2nc3c(cc12)C(=O)CCC3 | 57.5% (inactive)
3 | CCOC(=O)c1cn2ncnc(Oc3ccc(NC(=O)NC4CC4)c(F)c3)c2c1C | 82.5% (inactive)
4 | CCOC(=O)c1c2c(n3c1NCC3)-c1ccccc1C2=O | 101% (inactive)
5 | CCCC(O)Cn1ncc(C(=O)OCC)c1NC(=O)NCc1cccc(F)c1 (stereo not given) | 101% (inactive)
6 | O=C(CCC(=O)c1nc2ncccc2[nH]1)NN1C(=O)CSC1c1ccc(Cl)cc1 (stereo not given) | 95.2% (inactive)
7 | COc1ccc2nc(Cl)c(/C=C/C(=O)c3ccc(NC(=O)CSc4nnc(-c5ccc(Cl)c(Cl)c5)n4-c4ccccc4)cc3)cc2c1 | 87.4% (inactive)
8 | CS(=O)(=O)Nc1cncc(-c2ccc3ncnc(Nc4ccc(F)c(Cl)c4)c3c2)c1 | 8.79% (active)
9 | Cc1ccc(-c2nc(C#N)c(S(=O)(=O)NCCO)o2)cc1 | 74% (inactive)
10 | O=C1OCC2=C1C(c1cccc(C(F)(F)F)c1)c1cc3c(cc1N2CCO)OCO3 (stereo not given) | 21% (inactive)
11 | Cc1[nH]c(C(=O)Nc2cccc(OC3CCNCC3)c2)c(Cl)c1Cl | 63.9% (inactive)
12 | O=C1/C(=C/c2ccc(Br)cc2)COc2ccc(O)c(O)c21 | -72.4% (active)
13 | CCN1C(=S)N(CC)C2C1NC(=S)N2/N=C/C=C/c1ccccc1OC (stereo not given) | 13.1% (inactive)
14 | COc1cc(-c2nc3occn3c2-c2ccnc(NCCCNS(=O)(=O)c3ccccc3)n2)ccc1F | 73.4% (inactive)
15 | O=C(O)c1cccc(N/C=C/C(=O)c2cc3cc(Br)ccc3oc2=O)c1 | 96.9% (inactive)
16 | N#Cc1c(Nc2ccc(F)cc2)n[nH]c1-c1cccs1 | 102% (inactive)
17 | COc1ccc(C2C(C#N)=C(N)Oc3c2sc2c(Br)cccc32)cc1 (stereo not given) | 20.4% (inactive)
18 | CCNc1nc(-c2ccc(F)cc2)c(C#N)c(=O)n1C | 65.2% (inactive)
19 | CC12CCC(/C(=C/NNc3ccc([N+](=O)[O-])cc3[N+](=O)[O-])C1=O)C2(C)C (stereo not given) | 58.4% (inactive)
20 | S=c1[nH]c2cc(Cl)ccc2o1 | 104% (inactive)

Row | SMILES | growth
21 | COc1cc2c3c(c1O)-c1ccccc1[C@@H]1OC(=O)N(CC2)[C@H]31 | 94.8% (inactive)
22 | CC(C)CSc1oc(-c2ccccc2)nc1S(=O)(=O)c1ccccc1 | 84.2% (inactive)
23 | C#CCOc1cccc(-c2ncc3cc(NC(=O)CCl)ccc3n2)c1 | -95.7% (active)
24 | Cn1c(=O)c2c(nc(NC3=NS(=O)(=O)c4ccccc43)n2Cc2ccccc2)n(C)c1=O | 104% (inactive)
25 | COc1cc2c(c(OC)c1OC)C(=O)CC(c1cccc(NC(=O)c3ccccc3Br)c1)O2 (stereo not given) | 91.5% (inactive)
26 | CC(C)(CO)N(CCO)CCO | 91.4% (inactive)
27 | CC(=O)c1c(Nc2ccc(F)c(F)c2F)[nH]c2c(F)cc(F)cc2c1=O | 0.133% (active)
28 | C#CCOc1ccc2ncnc(Nc3cccc(NC(=O)CCl)c3)c2c1 | 62.2% (inactive)
29 | COc1ccc(/C=C/C(=O)c2ccc(NC(=O)CSc3nnc(-c4cc(-c5ccccc5)nc5ccccc45)n3-c3ccccc3)cc2)cc1 | 102% (inactive)
30 | CCn1cc(C2=C(c3cn(C)c4ncccc34)C(=O)NC2=O)c2cccnc21 | 76.7% (inactive)
31 | NNC(=S)N/N=C/c1ccccn1 | 28.4% (inactive)
32 | Cc1ccc2nc(Cl)c(Cn3nnnc3SCc3ccccc3)cc2c1 | 95.8% (inactive)
33 | Clc1nn2c(Cn3cnc4c(NCc5ccccc5)ncnc43)nnc2c2ccccc12 | 34.5% (inactive)
34 | CN(C)c1ccc(/C=C2/C=C(c3ccccc3)OC2=O)cc1 | 108% (inactive)
35 | O=C(CN1C(=O)NC2NC(=O)NC21)N/N=C/c1ccc(Cl)cc1Cl (stereo not given) | 112% (inactive)
36 | COc1cccc(Nc2ccnc3[nH]c4ccc([N+](=O)[O-])cc4c23)c1 | 42% (inactive)
37 | COc1ccc(C/C(C)=C(/c2ccc(OCCN3CCCCCC3)cc2)c2ccc(OC(=O)NCc3ccccc3)cc2)cc1 | 71.8% (inactive)
38 | O=C(O)C1CN(c2cccc(Cl)c2)N(c2cccc(Cl)c2)C1=O (stereo not given) | 102% (inactive)
39 | CN(C)c1ccc(/C=C/C(=O)c2ccc(Nc3nc(Nc4ccc(F)cc4)nc(Nc4ccc(Cl)cc4)n3)cc2)cc1 | 67.9% (inactive)
40 | COC(=O)c1nc(-c2ccccc2)oc1S(=O)(=O)N1CCC(C(N)=O)CC1 | 88.6% (inactive)
